The test system of one test is HCC1937. Nature of the test: relative cell viability, compound + erastin, vs DMSO (fraction of DMSO control); higher = less growth inhibition. To be noted: 72 h.
Another test has as its system MDA-MB-231. The test is described as above. The conditions noted are these: 72 h.
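Further: viability read by CCK-8 kit in 96-well plates, part of a combination screen pairing lipid-metabolism-targeting compounds with erastin.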

As to `CC1=C[C@]2(O)O[C@@]3(CC2=C(C)C)[C@@H](C)CC[C@@H]13` [Curcumenol] + CCOc1ccccc1-n1c(C(C)N2CCN(C(=O)COc3ccc(Cl)cc3)CC2)nc2ccccc2c1=O [erastin], the relative cell viability with HCC1937 was 0.55; in the test on MDA-MB-231 it was 0.639.
As for `CC(C)C1=CC2=CC[C@@H]3[C@](C)(CCC[C@@]3(C)C(=O)O)[C@H]2CC1` [Abietic Acid] + CCOc1ccccc1-n1c(C(C)N2CCN(C(=O)COc3ccc(Cl)cc3)CC2)nc2ccccc2c1=O [erastin], the relative cell viability turned out to be 0.673 with HCC1937 and 1.04 in the test with MDA-MB-231.
Taken in the same sequence, the figures for `O=C(O)c1cc(F)c2nc(N3[C@@H]4CC[C@H]3C[C@@H](OCc3c(-c5ccccc5OC(F)(F)F)noc3C3CC3)C4)sc2c1` [Tropifexor] + CCOc1ccccc1-n1c(C(C)N2CCN(C(=O)COc3ccc(Cl)cc3)CC2)nc2ccccc2c1=O [erastin] were 0.658 and 0.652.
Taken in the same sequence, the figures for `CN1CC(O)C2=C/C(=N/NC(N)=O)C(=O)C=C21` (configuration not stated) [Carbazochrome] + CCOc1ccccc1-n1c(C(C)N2CCN(C(=O)COc3ccc(Cl)cc3)CC2)nc2ccccc2c1=O [erastin] were 0.484 and 0.682.
Taken in the same sequence, the figures for `CCOC(=O)c1c(NC(=O)CN2CCN(C(=O)c3ccco3)CC2)sc2c1CCC2` + CCOc1ccccc1-n1c(C(C)N2CCN(C(=O)COc3ccc(Cl)cc3)CC2)nc2ccccc2c1=O [erastin] were 0.647 and 0.839.
Consider `CC1=C(/C=C/C(C)=C/C=C/C(C)=C/C=C/C=C(C)/C=C/C=C(C)/C=C/C2=C(C)C(=O)[C@@H](O)CC2(C)C)C(C)(C)C[C@H](O)C1=O` [Astaxanthin] + CCOc1ccccc1-n1c(C(C)N2CCN(C(=O)COc3ccc(Cl)cc3)CC2)nc2ccccc2c1=O [erastin], for which the relative cell viability in the test with HCC1937 worked out at 0.674; in the test on MDA-MB-231, 1.56.

These data come from the supplement of paper PMC9492666.
